Compound activity from PubChem BioAssay.
Sampled rows, rich in hits. Any-hit rate of the full collection: about 1.6%.
KCNQ2 pot – enhances the rat KCNQ2 potassium channel. O88943. CHO-K1 KCNQ2, FluxOR thallium flux fluorescence; stronger effect = higher value. B-score at 10 µM. 0.54% of 310,000 active;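 active means fluorescence ratio B-score at least 3 SD of library B-scores, with initial fluorescence B-score within 3 of them, cut at about 5.3 in these data; same plate scores as AID 2156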;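 further: B-score of peak minus minimum over baseline fluorescence ratio after K+ and Tl+ stimulus; positive B-score means potentiation of KCNQ2 with more thallium influx and brighter signal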
KCNQ2 block – KCNQ2 (rat) channel inhibition; O88943; CHO-K1 KCNQ2, FluxOR thallium flux, 20 min; stronger effect = lower value; B-score at 10 µM; 1.1% of 310,000 active;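 active means fluorescence ratio B-score at most minus 3 library SDs, with starting brightness B-score within 2 library SDs, cut at about -5.5 in these data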
Each line names hits and unclear results; the compound was inactive in the other large screens.

Nc1nc(-c2ccccc2)nn1C(=O)c1ccco1	none (no result: KCNQ2 pot)
CC(C)(C)OC(=O)N1CCC(CC2CC(c3cccc(Br)c3)=NO2)(C(=O)NCC2CCCCC2)CC1 (centres undefined)	KCNQ2 block -8.1
O=C(Nc1ccccc1Cc1ccccc1)c1oc2ccccc2c1COc1ccccc1	none (no result: KCNQ2 pot)
COc1cc(C)ccc1OCc1cc(C(=O)N2CCCCCC2)no1	none
O=C(COc1ccc2ccccc2c1)NNC(=O)Cc1ccccc1	none
CCC1=NN(C(=O)COc2ccccc2C)C(O)(c2ccncc2)C1 (centres undefined)	none (no result: KCNQ2 pot)
COC(=O)C1CN(C(=O)C(C)Oc2ccccc2F)c2ccccc2O1 (centres undefined)	none
CCn1c(=O)c(-c2cc(=O)[nH][nH]2)c(O)c2ccccc21	none (no result: KCNQ2 pot)
O=C(C1CC1)N1N=C(c2ccccc2)CC1(O)C(F)(F)C(F)(F)F (centres undefined)	none
O=C(CCC(=O)N1CCOc2ccc(Cl)cc21)NCCCN1CCN(Cc2ccccc2)CC1	none
Cc1cc(C)n(-c2nc3ccccc3c(=O)n2OCCOc2ccccc2)n1	KCNQ2 block -5.6
CC(NC(=O)COc1ccccc1F)C1CC2CCC1C2 (centres undefined)	KCNQ2 block -6
Cc1oc2ccc(O)c(CN(C)C)c2c1C(=O)c1ccccc1	none (no result: KCNQ2 pot)
O=C(NC(Cc1ccccc1)C(=O)O)c1ccccc1 (centres undefined)	none (no result: KCNQ2 pot)
Cc1nc2ccccc2c(=O)n1/N=C/c1cccs1	none (no result: KCNQ2 pot)
Cc1ccc2nc(-c3cccc(Br)c3)cc(C(=O)NC3=NCCS3)c2c1	KCNQ2 block -7.28
COc1cc(/C=N/NC(=O)Cc2c[nH]c3ccccc23)cc(OC)c1OC	none
CCN(CC(=O)NCc1ccc(F)cc1)C(=O)Cc1c(F)cccc1Cl	none
CN1C(=O)/C(=N/OC(=O)c2ccccc2)c2ccccc21	none (no result: KCNQ2 pot)
CCn1nc(C)c(Oc2ccccc2O)c1C	none
Nc1ccc(Sc2ccc([N+](=O)[O-])cc2)cc1	none
O=C(NCC(c1ccco1)N1CCc2ccccc2C1)C(=O)Nc1cc(F)ccc1F (centres undefined)	KCNQ2 block -6.2
CCOC(=O)C1CCN(C(=O)c2ccc3c(=O)n4nc(Nc5cc(C)ccc5C)sc4nc3c2)CC1	KCNQ2 block -5.83
O=S(=O)(CCN1CCCCC1)Oc1ccc(Cl)cc1Cl	none (no result: KCNQ2 pot)
c1ccc(CN2CCC(=NNc3nc4ccccc4[nH]3)CC2)cc1	none
CCN(CC)C(=O)C1=C(C)Nc2nc3ccccc3n2C1c1cccc(OC)c1 (centres undefined)	KCNQ2 block -7.7
Cc1ccc(CNC(=O)CCS(=O)(=O)c2ccc(Cl)cc2)cc1	none (no result: KCNQ2 pot)
CCOc1ccc2nc(SC3CC(=O)N(c4ccc(C)cc4)C3=O)sc2c1 (centres undefined)	none (no result: KCNQ2 pot)
C=CCn1c(SCc2ccc3c(c2)OCO3)nc2scc(-c3ccco3)c2c1=O	KCNQ2 block -6.1
Cc1ccc(C(=O)CCS(=O)(=O)c2ccc(F)cc2)cc1	KCNQ2 block -6.3
COc1cccc(-c2nc(CS(=O)(=O)CC(=O)NC3CCCC3)c(C)o2)c1	none (no result: KCNQ2 pot)
Cc1ccc(-c2nc3c(c(=O)[nH]c(=O)n3CC(C)C)n2CC(C)C)cc1[N+](=O)[O-]	none (no result: KCNQ2 pot)
CC1(C)CC(=O)c2c(nc3ccccc3c2N)C1	none (no result: KCNQ2 pot)
COc1cc(/C=C2/SC(=O)N(Cc3ccccc3)C2=O)ccc1OCc1ccncc1	none (no result: KCNQ2 pot)
CCCCCn1c(=S)[nH]c2ncccc2c1=O	none
CC1CN(c2ncnc3c2c(-c2ccccc2)cn3-c2ccc(F)cc2)CC(C)O1 (centres undefined)	none (no result: KCNQ2 pot)
CC(=O)N1CC(C)Sc2ccc(S(=O)(=O)NCCc3ccccc3)cc21 (centres undefined)	none (no result: KCNQ2 pot)
CCOc1ccc(S(=O)(=O)Nc2cccc(OC)c2)cc1	none
COC(=O)Cc1ccc(NC(=S)N2CCCC(CO)C2)cc1 (centres undefined)	none
COc1ccc(NC(=O)c2cc(-c3ccc(OC)c(OC)c3)nc3ccccc23)c(OC)c1	KCNQ2 block -5.9
CN(C)C(=O)c1ccccc1Sc1ccc(Cl)cc1Cl	none (no result: KCNQ2 pot)
COC(=O)c1cc(NC(=O)c2cccc(C(F)(F)F)c2)c(=O)oc1C/C=N/OCc1cccc(Cl)c1Cl	KCNQ2 block -7.7
Cc1ccc(OCCCSc2ncccn2)cc1C	none (no result: KCNQ2 pot)
Cc1ccc2c(ccc[n+]2CC(=O)c2ccccc2)c1	none
COc1ccc(C2CC(=O)c3cnc(N4CCc5ccccc54)nc3C2)c(OC)c1 (centres undefined)	none
CC(=O)NC(CC(=O)NC1CCCCCC1)c1ccccc1 (centres undefined)	none
Cn1c(=O)c(C(=O)c2ccccc2)nc2ccccc21	none
Cc1ccc(Cl)cc1N1CCN(C(=S)NCc2ccco2)CC1	none (no result: KCNQ2 pot)
Cc1ccc(C(=O)OCC(=O)N(CCc2ccccc2)Cc2ccccc2)cc1S(=O)(=O)N1CCOCC1	KCNQ2 block -6
Cc1cc(NCc2ccccn2)n2ncc(-c3ccc(Cl)cc3)c2n1	none
COc1ccc(CCNc2nc(C)nc3c2oc2ccccc23)cc1OC	KCNQ2 block -5.6
O=C(c1ccc2ccccc2c1)N1CCCCC1	none
COc1ccc(/C=C2\Sc3ccc(C(=O)NCCN4CCCCCC4)cc3N(C)C2=O)cc1	KCNQ2 block -6.4
C[C@@H]1CC=C[C@H]2[C@H]1C(=O)N(Cc1ccccc1)[C@H]2c1ccoc1	none (no result: KCNQ2 pot)
O=C(N1CCN(Cc2ccccc2)CC1)C12CC3CC(CC(C3)C1)C2	KCNQ2 block -5.61
O=C(NCc1csc(-c2ccccc2)n1)c1cc(F)cc2c1OCOC2	KCNQ2 block -6.1
O=C(N/C=C\c1ccccc1)NCc1ccc(Cl)cc1Cl	none (no result: KCNQ2 pot)
COC1=C(Nc2ccccc2OC)C(=O)c2ccccc2C1=O	none (no result: KCNQ2 pot)
CC(=O)OCC(=O)Nc1ccccc1OC(F)F	none
CCC(C)(C)NC(=O)CSc1nc(Cc2ccccc2)nc2ccccc12	KCNQ2 block -6.35
Cc1oc(C(C)(C)C)cc1C(=O)N1CCN(c2ncccc2C(F)(F)F)CC1	none (no result: KCNQ2 pot)
O=C(COC(=O)CCN1C(=O)/C(=C\C=C\c2ccccc2)SC1=S)Nc1cc(F)ccc1F	none (no result: KCNQ2 pot)
CC(NC(=O)c1ccc(Br)cc1)C(=O)NC1=NCCS1 (centres undefined)	KCNQ2 pot 7.41
CCN(CC)CC(O)Cn1c2ccccc2c2ccccc21 (centres undefined)	none
O=C1C(Cl)=C(NCCN2CCCCC2)C(=O)c2ccccc21	KCNQ2 block -5.8
Cc1ccc(-c2noc(CN(C(=O)CCCN3C(=O)c4ccccc4C3=O)C(C)C)n2)cc1	none (no result: KCNQ2 pot)
CC(C)Cn1c(-c2cc([N+](=O)[O-])ccc2Cl)nc2c1c(=O)[nH]c(=O)n2Cc1ccccc1	KCNQ2 pot 7.4
COc1ccccc1OCC(=O)N/N=C1\CCc2ccccc21	KCNQ2 block -5.6
Oc1[nH]c2c(Cl)cc(Cl)cc2c1N=NC(=S)NCC1CCCO1 (centres undefined)	KCNQ2 pot 11
CC1CCC(C(C)C)C(OC(=O)Cn2c(-c3ccc(Br)cc3)[n+](C)c3ccccc32)C1 (centres undefined)	KCNQ2 block -5.6
Cc1cc(=O)[nH]c(SCC(=O)N2CCCc3ccccc32)n1	KCNQ2 block -6.2
COC(=O)c1ccc(CSc2ccc3nnc(-c4ccc(OC)cc4)n3n2)o1	none
CCC(C)(C)n1nnnc1C(C(C)C)N(Cc1cccnc1)Cc1ccco1 (centres undefined)	none (no result: KCNQ2 pot)
Cc1ccc(-c2noc(CN(C(=O)CCN3C(=O)c4ccccc4C3=O)C(C)C)n2)cc1	KCNQ2 block -5.7
COc1ccc(NC(=O)C(Cl)=C(Cl)Cl)cn1	none (no result: KCNQ2 pot)
Cc1ccc2oc(C(=O)N(Cc3ccncc3)CC3CCCO3)c(C)c2c1 (centres undefined)	none (no result: KCNQ2 pot)
C=CCC1(C#N)C(SC)=NC2=C(C(=O)CC(C)(C)C2)C1c1ccc(Br)cc1 (centres undefined)	KCNQ2 block -6.6
COc1ccccc1NC(=O)/C(C#N)=C/c1cccnc1	none (no result: KCNQ2 pot)
CCOc1ccc2nc(/N=C/c3c(C)[nH]n(-c4ccc(C)cc4)c3=O)sc2c1	KCNQ2 pot 16.7
